In PubChem BioAssay (EPA / NIEHS) one finds AC50 and outcome data, which are given here for six compounds.

Records with an inconclusive call do not appear. Activity calls are given as the source filed them. How the source made its calls, unless noted: active means hit-call score of the fitted dose curve at least 0.9, where 1 is the maximum; inactive means score below 0.9.

For orientation: AC50 means the concentration at which the activity in the assay is half-maximal.

The nature of assay [1]: ATG_TCF_b_cat_CIS: Attagene CIS-FACTORIAL HepG2 Assay for human T-Cell-Factor with beta-catenin (TCF/b-cat) (AID 2282965). The conditions noted are these: HepG2 TCF/beta-catenin cis-reporter transcription, actives raise or lower the signal. An outline of the steps:
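HepG2 cells transiently transfected with cis-promoter-driven multiplexed reporter units; reporter mRNA measured 24 h after dosing by RT-PCR, FAM labelling, HpaI digestion and capillary electrophoresis. Bidirectional fitting relative to DMSO baseline.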

Assay [2] in a line: ATG_TAL_CIS: Attagene CIS-FACTORIAL HepG2 Assay for human TAL Basal Promoter (AID 2282966).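 Further: background control endpoint measuring basal TAL promoter reporter mRNA not a specific factor.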 The note with it: HepG2 Attagene cis-factorial TAL promoter reporter; actives raise or lower the signal. In outline: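 In this cell-based multiplex, HepG2 liver cells bearing cis-promoter reporter constructs are dosed for 24 hours. Total RNA is reverse-transcribed and amplified, labelled fragments are sized by capillary electrophoresis, and signal changes are fitted bidirectionally versus DMSO.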

Assay [3] in a line: ATG_TGFb_CIS: Attagene CIS-FACTORIAL HepG2 Assay for human Transforming Growth Factor (TGF) (AID 2282967). The conditions noted are these: HepG2 Attagene CIS TGFb reporter, mRNA transcription; actives raise or lower the signal. In outline:
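HepG2 cells transiently transfected with cis-promoter-driven multiple reporter units measure endogenous TF activity; reporter mRNA quantified at 24 h by RT-PCR, FAM labeling, HpaI digestion and capillary electrophoresis. Bidirectional fit vs DMSO.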

Assay [4] is described as follows: ATG_VDRE_CIS: Attagene CIS-FACTORIAL HepG2 Assay for human Vitamin D Receptor Element (VDRE) (AID 2282968). The note with it: HepG2 VDRE cis-reporter transcription, actives raise or lower the signal. In outline: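 Cell-based multiplexed reporter format in human liver HepG2 cells, 24 h post-dose. Fluorescence from capillary electrophoresis of reporter cDNA gives the signal, with DMSO as negative control and baseline.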

The target of assay [5] is Estrogen receptor (Homo sapiens) (UniProt P03372). Put plainly: ATG_ERa_TRANS: Attagene TRANS-FACTORIAL HepG2 Assay for human Estrogen Receptor alpha (ERa) (AID 2282970; active means hit-call score of the fitted dose curve at least 0.9, where 1 is the maximum). The conditions noted are these: HepG2 Attagene TRANS ERa GAL4 reporter, mRNA. An outline of the steps:
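After 24 h of compound treatment, RNA from HepG2 cells bearing transfected GAL4-UAS reporter constructs is converted to cDNA, amplified and fluorescently labelled. Capillary electrophoresis resolves the ERa-linked reporter; DMSO serves as negative control.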

Assay [6] concerns the target X-box-binding protein 1 (Homo sapiens) (UniProt P17861). The assay is described as follows: ATG_Xbp1_CIS: Attagene CIS-FACTORIAL HepG2 Assay for human X-box Binding Protein 1 (XBP1) (AID 2282972). The note with it: HepG2 XBP1 cis-element reporter, Attagene multiplex; actives raise or lower the signal. In outline:
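Fluorescence-labelled cDNA fragments from reporter transcripts, separated by capillary electrophoresis, give the signal. Source: HepG2 cells transfected with promoter-driven reporter units, harvested 24 h post-dose. DMSO served as reference for bidirectional curve fitting.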

Assay [7] has as its target Hepatocyte nuclear factor 4-alpha (Homo sapiens) (UniProt P41235). Put plainly: ATG_HNF4a_TRANS: Attagene TRANS-FACTORIAL HepG2 Assay for human Hepatocyte Nuclear Factor 4 alpha (HNF4a) (AID 2282982; active means hit-call score of the fitted dose curve at least 0.9, where 1 is the maximum). The note with it: HepG2 HNF4a transactivation reporter, mRNA readout. An outline of the steps:
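Gain-of-signal mRNA induction, relative to DMSO vehicle, was read after 24 h compound treatment of HepG2 cells bearing transfected GAL4-UAS reporters. Detection used RT-PCR, 6-FAM primer extension and capillary electrophoresis.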

Assay [8] concerns the target Transcriptional activator Myb (Homo sapiens) (UniProt P10242). Put plainly: ATG_Myb_CIS: Attagene CIS-FACTORIAL HepG2 Assay for human Myeloblastosis (Myb) Proto-Oncogene Transcription Factor (AID 2282986). The conditions noted are these: HepG2 Attagene CIS-FACTORIAL Myb reporter transcription; actives raise or lower the signal. In outline: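 Transiently transfected HepG2 cells, treated 24 h. Reporter mRNA quantified by RT-PCR/capillary electrophoresis; bidirectional fit relative to DMSO.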

The nature of assay [9]: ATG_M_19_TRANS: Attagene TRANS-FACTORIAL HepG2 Assay for M19 Transcription Factor (Internal Marker) (AID 2282974; active means hit-call score of the fitted dose curve at least 0.9, where 1 is the maximum). The note with it: HepG2 Attagene TRANS-FACTORIAL M19 internal marker reporter. An outline of the steps:
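Reporter mRNA induction was measured in transfected HepG2 cells 24 h after dosing. Endpoint fitted upward relative to DMSO and serves as a background control within the multiplexed TRANS panel.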

Assay [10] concerns the target Nuclear receptor subfamily 4 group A member 2 (Homo sapiens) (UniProt P43354). Put plainly: ATG_NURR1_TRANS: Attagene TRANS-FACTORIAL HepG2 Assay for human Nuclear Receptor Related Protein 1 (NURR1) (AID 2282985; active means hit-call score of the fitted dose curve at least 0.9, where 1 is the maximum). The conditions noted are these: HepG2 Attagene TRANS reporter, mRNA readout. In outline: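 HepG2 / transient MRTU transfection / 24 h compound exposure / RT-PCR + CE fluorescence of reporter mRNA / gain-of-signal vs DMSO.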

Assay [11] addresses Glucocorticoid receptor (Homo sapiens) (UniProt P04150). Put plainly: ATG_GR_TRANS: Attagene TRANS-FACTORIAL HepG2 Assay for human Glucocorticoid Receptor (GR) (AID 2282978; active means hit-call score of the fitted dose curve at least 0.9, where 1 is the maximum;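 further: activators score as hits since higher reporter transcript over DMSO is fitted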). The conditions noted are these: HepG2 Attagene TRANS GR reporter, mRNA transcription. In outline:
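Reporter transcript levels, detected by fluorescence after RT-PCR and capillary electrophoresis, served as the endpoint. HepG2 cells bearing transfected GAL4-UAS reporters responsive to NR-GAL4 chimeras were incubated with compound 24 h; DMSO defined baseline.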

Assay [12] concerns the target Oxysterols receptor LXR-beta (Homo sapiens) (UniProt P55055). The assay is described as follows: ATG_LXRb_TRANS: Attagene TRANS-FACTORIAL HepG2 Assay for human Liver X Receptor beta (LXRb) (AID 2282981; active means hit-call score of the fitted dose curve at least 0.9, where 1 is the maximum). The note with it: HepG2 Attagene TRANS GAL4-LXRb reporter, mRNA. An outline of the steps: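 Gain-of-signal mRNA reporter endpoint, DMSO as negative control. Transiently transfected HepG2 cells carrying the NR-Gal4 chimera and GAL4-UAS reporter units were treated 24 h; transcripts quantified by RT-PCR and capillary electrophoresis fluorescence.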

The nature of assay [13]: ATG_M_32_TRANS: Attagene TRANS-FACTORIAL HepG2 Assay for M32 Transcription Factor (Internal Marker) (AID 2282984; active means hit-call score of the fitted dose curve at least 0.9, where 1 is the maximum;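 further: transcript level of a background control reporter unit measured by RT-PCR and capillary electrophoresis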). The note with it: HepG2 Attagene TRANS M32 internal marker reporter. In outline:
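Capillary electrophoresis of 6-FAM-labelled reporter fragments gives the signal; data fitted for gain over DMSO negative control. Source: HepG2 cells bearing transient multiple reporter transcription units, 24 h exposure.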

A short description of assay [14]: ATG_GAL4_TRANS: Attagene TRANS-FACTORIAL HepG2 Assay for GAL4 (Internal Marker) (AID 2282976; active means hit-call score of the fitted dose curve at least 0.9, where 1 is the maximum). The conditions noted are these: HepG2 Attagene TRANS GAL4 internal marker reporter. In outline: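 RT-PCR/capillary electrophoresis readout of reporter mRNA. HepG2, transient MRTU transfection (GAL4-UAS reporters), 24 h compound exposure. Background-control endpoint, positive direction vs DMSO baseline.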

For assay [15], the target named is Estrogen-related receptor gamma (Homo sapiens) (UniProt P62508). The assay is described as follows: ATG_ERRg_TRANS: Attagene TRANS-FACTORIAL HepG2 Assay for human Estrogen-Related Receptor gamma (ERRg) (AID 2282977; active means hit-call score of the fitted dose curve at least 0.9, where 1 is the maximum;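 further: hits increase reporter signal over DMSO so potencies reflect activators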). The conditions noted are these: HepG2 Attagene TRANS reporter, ERRg transactivation. An outline of the steps:
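Transient HepG2 transfectants, 24 h compound exposure, GAL4-UAS reporter mRNA by RT-PCR/6-FAM labelling/capillary electrophoresis; positive direction vs DMSO.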

In assay [16] the target is Bile acid receptor (Homo sapiens) (UniProt Q96RI1). Put plainly: ATG_FXR_TRANS: Attagene TRANS-FACTORIAL HepG2 Assay for Farnesoid X Receptor (FXR) (AID 2282979; active means hit-call score of the fitted dose curve at least 0.9, where 1 is the maximum;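 further: hits raise reporter mRNA above DMSO so AC50 marks FXR activation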). The conditions noted are these: HepG2 Attagene TRANS FXR-GAL4 reporter transcription. An outline of the steps: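 Read-out: fluorescent reporter transcripts quantified by capillary electrophoresis after RT-PCR of total RNA. Source cells were HepG2 transiently carrying chimeric NR-GAL4 plus GAL4-UAS reporter units, dosed 24 h. Activity fitted upward relative to DMSO baseline.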

A short description of assay [17]: ATG_M_06_TRANS: Attagene TRANS-FACTORIAL HepG2 Assay for M06 Transcription Factor (Internal Marker) (AID 2282983; active means hit-call score of the fitted dose curve at least 0.9, where 1 is the maximum). The conditions noted are these: HepG2 Attagene TRANS M06 internal marker reporter. In outline:
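After a 24 h chemical treatment of transfected HepG2, RNA underwent DNase I treatment, reverse transcription and reporter-specific PCR; labelled, HpaI-digested products were sized by capillary electrophoresis. Signal increase relative to DMSO defined activity.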

Assay [18] deals with Steroid hormone receptor ERR1 (Homo sapiens) (UniProt P11474). The assay is described as follows: ATG_ERRa_TRANS: Attagene TRANS-FACTORIAL HepG2 Assay for human Estrogen-Related Receptor alpha (ERRa) (AID 2282971; active means hit-call score of the fitted dose curve at least 0.9, where 1 is the maximum). The note with it: HepG2 Attagene TRANS reporter, ERRa transactivation. An outline of the steps:
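Transfected HepG2, 24 h dosing, ERRa-Gal4 chimera driving GAL4-UAS reporter. Readout: reporter mRNA via RT-PCR plus capillary electrophoresis (fluorescence). Positive direction vs DMSO control.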

X-box-binding protein 1 (Homo sapiens), sequence (P17861 whole entry, looked up, the tested form may be a part): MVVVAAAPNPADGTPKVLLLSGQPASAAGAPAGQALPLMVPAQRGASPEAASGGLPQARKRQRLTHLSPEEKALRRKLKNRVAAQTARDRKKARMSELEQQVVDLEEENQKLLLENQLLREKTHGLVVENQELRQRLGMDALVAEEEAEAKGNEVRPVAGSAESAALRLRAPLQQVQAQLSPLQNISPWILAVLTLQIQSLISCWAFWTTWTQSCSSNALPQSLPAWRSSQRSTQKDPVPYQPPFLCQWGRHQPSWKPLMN
Nuclear receptor subfamily 4 group A member 2 (Homo sapiens), sequence (P43354 whole entry, looked up): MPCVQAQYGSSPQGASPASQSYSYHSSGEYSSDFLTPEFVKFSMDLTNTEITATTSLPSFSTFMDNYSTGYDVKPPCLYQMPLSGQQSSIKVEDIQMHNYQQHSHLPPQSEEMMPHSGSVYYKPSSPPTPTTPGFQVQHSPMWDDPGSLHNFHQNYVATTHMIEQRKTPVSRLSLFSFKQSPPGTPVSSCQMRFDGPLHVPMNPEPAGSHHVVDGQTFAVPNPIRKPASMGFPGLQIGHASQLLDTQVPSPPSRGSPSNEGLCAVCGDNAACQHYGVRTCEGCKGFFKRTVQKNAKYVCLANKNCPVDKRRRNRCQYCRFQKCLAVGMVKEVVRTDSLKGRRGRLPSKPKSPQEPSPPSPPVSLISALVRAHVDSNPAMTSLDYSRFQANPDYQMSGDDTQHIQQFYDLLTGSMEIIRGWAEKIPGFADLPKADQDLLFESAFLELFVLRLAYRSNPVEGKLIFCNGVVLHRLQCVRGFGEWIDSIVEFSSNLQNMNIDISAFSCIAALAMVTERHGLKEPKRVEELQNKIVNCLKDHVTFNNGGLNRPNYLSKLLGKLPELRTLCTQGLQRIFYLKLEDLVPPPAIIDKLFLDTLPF
Glucocorticoid receptor (Homo sapiens), sequence (P04150 whole entry, looked up, the tested form may be a part): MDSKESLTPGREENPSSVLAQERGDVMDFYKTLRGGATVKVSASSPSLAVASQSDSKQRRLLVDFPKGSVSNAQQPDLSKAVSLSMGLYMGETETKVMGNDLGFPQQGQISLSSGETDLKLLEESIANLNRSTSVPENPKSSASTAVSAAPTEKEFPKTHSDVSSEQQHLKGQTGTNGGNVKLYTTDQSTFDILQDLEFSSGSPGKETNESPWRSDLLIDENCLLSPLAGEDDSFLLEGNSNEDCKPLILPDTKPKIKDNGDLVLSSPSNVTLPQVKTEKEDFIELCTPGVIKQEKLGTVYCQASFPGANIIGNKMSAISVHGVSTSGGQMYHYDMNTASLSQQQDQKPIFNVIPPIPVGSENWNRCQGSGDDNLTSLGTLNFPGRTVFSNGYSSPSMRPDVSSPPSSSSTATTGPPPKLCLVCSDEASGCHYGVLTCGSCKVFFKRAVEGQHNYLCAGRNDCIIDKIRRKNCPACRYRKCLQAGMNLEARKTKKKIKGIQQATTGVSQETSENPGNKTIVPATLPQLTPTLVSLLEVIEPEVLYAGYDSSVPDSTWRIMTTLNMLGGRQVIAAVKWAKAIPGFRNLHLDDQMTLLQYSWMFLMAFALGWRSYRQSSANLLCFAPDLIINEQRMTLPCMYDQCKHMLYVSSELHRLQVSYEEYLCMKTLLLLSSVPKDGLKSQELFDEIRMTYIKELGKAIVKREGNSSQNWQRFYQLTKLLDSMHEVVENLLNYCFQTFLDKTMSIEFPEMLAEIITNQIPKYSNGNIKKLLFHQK
Transcriptional activator Myb (Homo sapiens), sequence (P10242 whole entry, looked up): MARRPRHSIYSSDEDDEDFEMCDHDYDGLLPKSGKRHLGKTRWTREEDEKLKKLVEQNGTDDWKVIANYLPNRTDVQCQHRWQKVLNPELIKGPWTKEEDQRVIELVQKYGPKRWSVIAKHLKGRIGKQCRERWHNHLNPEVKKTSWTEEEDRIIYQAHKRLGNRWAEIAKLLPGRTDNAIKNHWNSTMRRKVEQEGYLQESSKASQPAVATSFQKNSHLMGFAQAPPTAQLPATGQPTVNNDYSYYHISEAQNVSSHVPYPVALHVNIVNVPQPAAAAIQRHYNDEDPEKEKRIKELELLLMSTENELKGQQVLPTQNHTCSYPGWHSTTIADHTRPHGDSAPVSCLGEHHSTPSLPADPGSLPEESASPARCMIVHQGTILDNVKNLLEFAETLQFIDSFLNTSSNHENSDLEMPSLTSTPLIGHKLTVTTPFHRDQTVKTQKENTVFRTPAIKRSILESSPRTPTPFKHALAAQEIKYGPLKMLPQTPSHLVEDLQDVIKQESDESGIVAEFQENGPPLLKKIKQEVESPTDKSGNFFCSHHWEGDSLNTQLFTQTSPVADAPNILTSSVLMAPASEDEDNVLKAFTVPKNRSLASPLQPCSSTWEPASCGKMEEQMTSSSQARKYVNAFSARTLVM
Oxysterols receptor LXR-beta (Homo sapiens), sequence (P55055 whole entry, looked up, the tested form may be a part): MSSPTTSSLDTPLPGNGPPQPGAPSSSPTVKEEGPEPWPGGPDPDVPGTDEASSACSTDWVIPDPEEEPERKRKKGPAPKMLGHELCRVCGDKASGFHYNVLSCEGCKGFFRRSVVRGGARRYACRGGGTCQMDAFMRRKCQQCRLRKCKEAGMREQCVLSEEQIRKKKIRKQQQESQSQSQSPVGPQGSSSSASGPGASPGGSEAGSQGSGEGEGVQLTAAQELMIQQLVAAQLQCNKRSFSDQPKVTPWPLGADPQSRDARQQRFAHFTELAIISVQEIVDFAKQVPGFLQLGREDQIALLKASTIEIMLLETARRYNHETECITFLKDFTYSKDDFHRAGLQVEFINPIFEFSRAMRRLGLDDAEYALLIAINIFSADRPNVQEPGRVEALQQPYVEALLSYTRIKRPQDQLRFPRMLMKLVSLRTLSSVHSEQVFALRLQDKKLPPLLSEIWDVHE
Hepatocyte nuclear factor 4-alpha (Homo sapiens), sequence (P41235 whole entry, looked up, the tested form may be a part): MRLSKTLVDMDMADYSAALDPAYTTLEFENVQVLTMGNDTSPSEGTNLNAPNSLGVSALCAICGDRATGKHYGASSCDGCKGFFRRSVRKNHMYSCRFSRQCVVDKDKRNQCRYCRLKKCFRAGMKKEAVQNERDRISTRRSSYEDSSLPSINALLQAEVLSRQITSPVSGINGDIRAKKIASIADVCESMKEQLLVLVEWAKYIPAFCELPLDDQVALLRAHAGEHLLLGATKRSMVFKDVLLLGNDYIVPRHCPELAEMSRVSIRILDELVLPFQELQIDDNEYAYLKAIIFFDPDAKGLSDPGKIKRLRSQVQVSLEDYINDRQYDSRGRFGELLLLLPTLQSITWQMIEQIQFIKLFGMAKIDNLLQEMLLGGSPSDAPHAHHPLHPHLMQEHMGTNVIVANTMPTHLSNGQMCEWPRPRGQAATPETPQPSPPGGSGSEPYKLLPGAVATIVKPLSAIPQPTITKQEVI
Estrogen receptor (Homo sapiens), sequence (P03372 whole entry, looked up, the tested form may be a part): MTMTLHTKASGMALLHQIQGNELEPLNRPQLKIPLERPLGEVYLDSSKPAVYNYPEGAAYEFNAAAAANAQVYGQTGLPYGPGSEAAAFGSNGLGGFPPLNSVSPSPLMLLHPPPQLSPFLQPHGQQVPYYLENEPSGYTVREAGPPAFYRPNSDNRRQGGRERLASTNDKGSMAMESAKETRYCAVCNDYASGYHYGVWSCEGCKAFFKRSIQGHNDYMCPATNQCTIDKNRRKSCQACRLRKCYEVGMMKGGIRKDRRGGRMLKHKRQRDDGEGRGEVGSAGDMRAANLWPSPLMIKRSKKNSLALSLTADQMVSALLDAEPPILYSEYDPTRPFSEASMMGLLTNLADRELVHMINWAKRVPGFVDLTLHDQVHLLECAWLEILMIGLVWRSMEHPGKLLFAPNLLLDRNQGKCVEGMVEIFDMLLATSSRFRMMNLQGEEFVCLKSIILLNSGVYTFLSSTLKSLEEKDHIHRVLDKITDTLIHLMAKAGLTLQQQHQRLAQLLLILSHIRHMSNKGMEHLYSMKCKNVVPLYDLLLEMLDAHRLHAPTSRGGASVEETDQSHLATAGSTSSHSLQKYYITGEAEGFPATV
Steroid hormone receptor ERR1 (Homo sapiens), sequence (P11474 whole entry, looked up, the tested form may be a part): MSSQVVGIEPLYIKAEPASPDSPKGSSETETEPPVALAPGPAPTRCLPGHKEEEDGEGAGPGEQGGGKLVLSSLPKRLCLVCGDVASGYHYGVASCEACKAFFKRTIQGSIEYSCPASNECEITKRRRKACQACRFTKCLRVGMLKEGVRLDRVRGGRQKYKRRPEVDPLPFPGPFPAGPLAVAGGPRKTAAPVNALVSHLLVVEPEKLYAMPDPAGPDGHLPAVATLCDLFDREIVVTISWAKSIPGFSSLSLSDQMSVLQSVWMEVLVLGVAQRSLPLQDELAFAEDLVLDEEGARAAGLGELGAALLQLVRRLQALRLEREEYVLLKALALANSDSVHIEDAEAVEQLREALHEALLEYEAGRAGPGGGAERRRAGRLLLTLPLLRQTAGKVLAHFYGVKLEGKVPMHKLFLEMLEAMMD
Bile acid receptor (Homo sapiens), sequence (Q96RI1 whole entry, looked up, the tested form may be a part): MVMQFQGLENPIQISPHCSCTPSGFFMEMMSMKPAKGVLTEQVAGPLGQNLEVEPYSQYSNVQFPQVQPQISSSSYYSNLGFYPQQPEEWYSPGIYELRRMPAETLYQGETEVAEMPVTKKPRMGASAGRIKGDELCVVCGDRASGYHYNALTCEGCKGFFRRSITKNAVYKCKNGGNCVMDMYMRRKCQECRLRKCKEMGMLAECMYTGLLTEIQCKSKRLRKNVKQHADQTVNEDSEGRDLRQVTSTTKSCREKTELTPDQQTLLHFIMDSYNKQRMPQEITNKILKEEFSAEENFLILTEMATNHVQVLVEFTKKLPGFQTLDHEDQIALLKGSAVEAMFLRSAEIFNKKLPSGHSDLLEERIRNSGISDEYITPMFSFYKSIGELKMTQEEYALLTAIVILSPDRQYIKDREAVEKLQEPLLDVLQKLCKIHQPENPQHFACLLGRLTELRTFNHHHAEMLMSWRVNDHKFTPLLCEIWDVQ

Consider `CCCCCCCCCCO`, for which the concentration at half-maximal activity (AC50) in [1] is 166 µM (active); in [6] it was 160 µM (active). The compound was classed as inactive in [2], in [3], in [4], in assay [5], in assay [7] and in assay [8].

`COc1ccc(S(=O)(=O)N2C(=O)[C@@](c3ccccc3OC)(N3C[C@H](O)C[C@H]3C(=O)N(C)C)c3cc(Cl)ccc32)c(OC)c1`: the AC50 in assay [1] was 42.1 µM (active); in assay [2], 177 µM (active); in [3] it was 145 µM (active); in [4] it was 19.8 µM (active); in [6] it was 69.5 µM (active); in assay [8] it was 163 µM (active). The call in assay [9] and in assay [10] was inactive.

On to `Cc1oc(-c2ccccc2)nc1CCOc1cccc2c1ccn2CCC(=O)O`, for which the compound was called inactive in [1], in assay [2], in assay [3], in assay [4], in [6] and in [9]. In addition, the compound was called inactive in [11], in [12], in assay [13], in assay [10] and in [8].

For the compound `Cc1nc(C)nc(N2C[C@@H](C)N(c3ccnc([C@@H](C)O)n3)[C@@H](C)C2)n1`, the result in assay [1], in assay [2], in [3], in assay [4], in assay [6] and in [14] was inactive. In addition, the outcome in [15], in assay [11], in assay [16], in [12], in assay [17] and in assay [13] was inactive. In [8], the result was inactive.

For `CC(=O)C(C)=CC1C(C)=CCCC1(C)C` (stereo not given), the compound was classed as inactive in [1], in assay [2], in assay [3], in assay [6], in assay [14] and in assay [13]. The compound was classed as inactive in assay [10] and in assay [8]. Besides, the AC50 in [5] is 29.8 µM (active).

With `CCCCCCCCCCC`, the call in [1], in assay [2], in assay [3], in assay [18], in assay [6] and in [9] was inactive. Further, the result in assay [14], in assay [11], in [7], in assay [17] and in assay [8] was inactive.
